An excerpt weighted towards active compounds, which were near 2.7% of everything screened.
ANO1 block = mouse TMEM16A channel inhibition, primary screen | HEK293 TMEM16A/YFP iodide influx fluorescence, ionomycin | normalized B-score (activity score, 25-100; higher = stronger inhibition) at 10 µM | 310,000 compounds, 1.2% hits | AID 588511;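 active = ratio plate-corrected score three or more library SD toward inhibition, starting fluorescence score within five deviations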;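 note: score derived from kinetic fluorescence span divided by baseline fluorescence per well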
PP5 primary = blocks human protein phosphatase 5 activity. purified PP5c, OMFP substrate fluorescence. 320,000 compounds, 0.18% hits. inhibition, % at 6.7 µM;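 active = inhibition above the campaign's mean inhibition across all tested compounds plus 3 SD, cut at about 9.5% in these data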
TMEM16A act = activates or potentiates the mouse TMEM16A chloride channel | Q8BHY3 | HEK293 TMEM16A/YFP-H148Q/I152L, iodide quench fluorescence; hits give low values | B-score at 10 µM | 340,000 compounds, 0.3% hits;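 active = fluorescence-ratio B-score plate-corrected deviation score at least 3 library SD below zero, with starting fluorescence score within 5 deviations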;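 note: channel opened by trigger with iodide after compound preincubation; score built on the fluorescence ratio of max minus min over baseline; more negative score means more quench and so TMEM16A activation or potentiation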
DNA FID counter = counter-screen for HCV NS3 helicase inhibitors: DNA intercalator displacement | DNA fluorescent intercalator displacement, fluorescence | inhibition, % at 7.9 µM | 290,000 compounds, 0.17% hits; in the data active = inhibition above about 37%;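 note: higher means more ethidium bromide displaced from hairpin DNA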
PP1 counter = blocks human PP1-alpha phosphatase, a PP5 counter-screen; P62136; purified PP1alpha, OMFP fluorescence; inhibition, % at 6.7 µM; 320,000 compounds, 0.9% hits;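 active = inhibition above the mean inhibition of all tested compounds plus 3 SD, computed separately for each screening campaign, cut at about 15% in these data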
PREPL inhibitor = inhibitors of human prolyl oligopeptidase-like enzyme PREPL; AID 2751; Q4J6C6; inhibition, % at 5.96 µM; recombinant PREPL, fluorescence polarization activity-based probe; 320,000 compounds, 0.68% hits; in the data active = inhibition above about 43%
Target sequence (Q4J6C6 whole entry, looked up): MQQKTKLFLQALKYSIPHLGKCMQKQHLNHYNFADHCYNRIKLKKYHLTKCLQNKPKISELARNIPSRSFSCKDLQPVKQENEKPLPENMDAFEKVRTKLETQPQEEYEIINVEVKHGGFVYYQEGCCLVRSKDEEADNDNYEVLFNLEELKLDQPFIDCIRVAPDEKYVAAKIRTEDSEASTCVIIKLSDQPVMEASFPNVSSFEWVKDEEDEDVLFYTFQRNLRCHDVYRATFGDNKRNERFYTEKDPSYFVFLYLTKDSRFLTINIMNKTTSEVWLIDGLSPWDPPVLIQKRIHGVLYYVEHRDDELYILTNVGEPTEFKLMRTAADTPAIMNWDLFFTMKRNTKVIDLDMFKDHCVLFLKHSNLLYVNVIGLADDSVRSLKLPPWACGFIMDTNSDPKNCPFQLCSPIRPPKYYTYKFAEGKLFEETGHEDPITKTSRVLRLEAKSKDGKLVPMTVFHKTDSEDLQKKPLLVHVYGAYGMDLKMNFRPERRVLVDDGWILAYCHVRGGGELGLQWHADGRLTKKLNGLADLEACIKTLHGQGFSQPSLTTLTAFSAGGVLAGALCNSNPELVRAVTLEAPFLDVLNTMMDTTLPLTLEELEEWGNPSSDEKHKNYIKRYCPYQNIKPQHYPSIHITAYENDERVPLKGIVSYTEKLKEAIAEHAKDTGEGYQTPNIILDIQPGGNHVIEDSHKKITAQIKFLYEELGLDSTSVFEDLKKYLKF
Numbers stand for hits; n = inactive; x = not tested or not shown.

SMILES	ANO1 block	PP5 primary	TMEM16A act	DNA FID counter	PP1 counter	PREPL inhibitor
Cc1onc(-c2ccccc2Cl)c1C(=O)Nc1cccc2cccnc12	100	n	n	n	n	n
CCn1cc(C(=O)O)c(=O)c2cc(F)c(N3CCN(C(=S)NC(=O)c4ccccc4F)CC3)cc21	n	n	n	n	n	n
CCCn1ncc(CN2CCC(C(=O)Nc3cccc(-c4cccc(F)c4)c3)CC2)c1C	n	n	n	44.3	n	n
S=C(S)N1CCCC1	100	n	n	x	n	n
COc1ccc(CNC(=O)CN2CCC(NC(=O)c3ccc(OC)cc3)CC2)cc1	x	x	n	n	x	x
CN(C)c1ccc(NC(=O)CCN2CCN(c3ccccn3)CC2)cc1	n	n	n	n	n	n
CCSc1nnc(NC(=O)C2CC=CCC2C(=O)O)s1 (stereo unspecified)	n	n	n	n	15.9	n
S=c1[nH]nc(-c2ccccn2)n1/N=C/c1ccc(-c2ccccc2Cl)o1	n	n	n	n	15.4	n
O=C1NC(Cc2c[nH]c3ccccc23)C(=O)N1CCOc1ccc(F)cc1 (stereo unspecified)	n	n	n	n	n	n
CC(=O)c1c(C)[nH]c(C(=O)CSc2ncnc3sc(-c4ccccc4)cc23)c1C	25	n	n	n	n	n
CC(=NNC(=O)c1ccncc1)c1ccc2ccccc2c1O	x	x	n	x	x	x
COC(=O)c1ccc(NC(=S)N2CCN(CCO)CC2)cc1	n	n	n	n	n	n
NS(=O)(=O)c1ccc(Oc2ccc(S(N)(=O)=O)cc2)cc1	n	n	-4.9	n	n	n
Cc1ccc(F)cc1NC(=S)NCCc1ccccc1	n	n	n	n	n	n
c1ccc(CCNc2nc(-c3cccnc3)cs2)cc1	n	n	n	n	n	48.7
COc1cccc(CN(C)C(=O)CN2C(=O)NC(c3ccccc3)(c3ccccc3)C2=O)c1	x	n	-48	x	n	n
CC(=O)c1ccc(-c2ccc(/C=C(/Sc3n[nH]c(C)n3)C(=O)O)o2)cc1	n	n	n	n	16	n
O=C(N/N=C/c1ccncc1)c1ccc(NC(=O)c2ccc(Cl)cc2)cc1	n	n	n	n	30	n
c1ccc(Cn2cnc3ccccc32)cc1	n	n	n	n	n	n
CN(C)c1ccc(C(O)c2cc3ccccc3s2)cc1 (stereo unspecified)	x	x	n	x	x	x
Cc1ccnc(NC(=O)c2cccc(OC(F)F)c2)n1	n	n	n	n	n	n
O=C1c2cccc(OCc3ccc(F)cc3)c2CCN1Cc1ccc(F)cc1	25	n	n	n	n	n
C=CCc1c(C)nc(SC)nc1Nc1ccc(C(C)=O)cc1	n	n	n	n	n	n
CCOC(=O)c1c(NC(=O)c2ccc(N3C(=O)C4C5C=CC(C5)C4C3=O)cc2)sc2c1CCCC2 (stereo unspecified)	n	n	n	n	n	n
O=C(Nc1ccccc1)Nc1ccc(F)c([N+](=O)[O-])c1	25	n	n	n	n	n
SMILES	ANO1 block	PP5 primary	TMEM16A act	DNA FID counter	PP1 counter	PREPL inhibitor
C/C(=N\Nc1ccc(Cl)c(C(=O)O)c1)c1ccc(N2CCOCC2)cc1	25	n	n	n	n	n
CCOc1ccc(Oc2ccccc2NC(=O)CN2C(=O)NC3(CCCC3)C2=O)cc1	n	n	n	x	n	n
CCN(CC)CCN(Cc1cc2cc(C)cc(C)c2[nH]c1=O)C(=S)NCc1ccco1	n	n	n	n	n	n
Cc1ccc(C(=O)Nc2ccc(C(=O)N/N=C/c3ccncc3)cc2)cc1	n	n	x	n	16	n
COC(=O)c1sc(N2C(=O)C(O)=C(C(=O)c3ccc(C)o3)C2c2ccco2)nc1C (stereo unspecified)	n	n	n	n	n	n
CCCCCCCC[n+]1cccc(C(=O)N(CC)CC)c1	n	n	n	n	n	n
COc1cccc(CN(C)C(=O)c2cc(-c3ccc(F)cc3)nc3ccccc23)c1	100	n	n	n	n	n
CCOP(=O)(NC12CC3CC(CC(C3)C1)C2)NC12CC3CC(CC(C3)C1)C2	n	n	n	n	n	n
O=C(Nc1ccc(Br)cc1)C1CC(c2c(F)cccc2Cl)=NO1 (stereo unspecified)	25	n	n	n	n	n
Cc1ccc(CN2C(=O)CSc3ccc(C(=O)NCCN4CCOCC4)cc32)cc1	n	n	n	43	n	n
O=C(NNC(=O)c1ccccc1F)c1ccc(Cl)c(S(=O)(=O)N2CCOCC2)c1	x	n	n	x	n	n
COC(=O)c1ccc(OC(=O)CCN2C(=O)C3CCCCC3C2=O)cc1 (stereo unspecified)	n	n	n	n	n	44
CCCCCCCCNC(C)C(O)c1ccc(SC(C)C)cc1 (stereo unspecified)	25	n	n	n	n	n
O=C(Nc1ccc(-c2nc3ccccc3[nH]2)cc1)c1ccc2c(c1)OCO2	n	n	n	n	15.4	n
Cc1c(Cc2ccccc2)c(=O)[nH]c(=O)n1C	x	x	n	x	x	x
CC1(C)Cc2c(sc(NC(=O)COc3cccc4ccccc34)c2C#N)C(C)(C)N1	n	n	n	n	15.4	n
Fc1ccccc1-c1nc(NCCCN2CCOCC2)c2ccccc2n1	n	n	n	n	n	n
O=C1CC(c2ccc(O)c(O)c2)Oc2cc(O)cc(O)c21 (stereo unspecified)	n	n	n	x	15.5	n
CC(/C=C1\SC(=Nc2cccnc2)NC1=O)=C\c1ccccc1	n	n	n	n	n	n
COc1ccc(OC)c(Nc2nc(N)nc(-c3cc4ccccc4o3)n2)c1	n	n	n	n	15.7	n
CCc1ccccc1OCC(=O)OCC(=O)Nc1cc(C)on1	x	n	n	x	17	n
N=C1/C(=C\c2ccc(OC(=O)c3ccco3)cc2)C(=O)N=C2SC=NN12	x	x	n	n	x	x
O=C(N/N=C/c1cn(-c2cccs2)nc1-c1ccccc1)c1ccccc1O	100	n	n	n	n	n
COc1cc(C(=O)N(C)CCOc2ccccc2)ccc1OCC(=O)Nc1cccc(C(F)(F)F)c1	100	n	n	x	n	n
Cc1ccc(NC(=O)c2cccc(NC(=O)/C=C/c3ccco3)c2)cc1C	n	n	n	n	n	n
Cc1ccc(C(=O)ON=C2CCN(c3ccc([N+](=O)[O-])cc3)CC2)cc1	n	n	n	n	16	n
CCCCc1cc(=O)oc2cc(C)cc(OCC(=O)NCc3ccccn3)c12	n	n	n	n	n	n
CCOc1ccccc1N1CC(C(=O)Nc2ccc(S(=O)(=O)N3CCCCC3)cc2)CC1=O (stereo unspecified)	n	n	n	x	n	n
CCC(=O)Nc1cc(C(=O)O)ccc1Sc1ccccc1	n	n	n	n	16.7	n
